In general, inhibition refers to the change of the read-out against control, counted positive when it falls.

The campaign covered roughly 290,000 compounds. About 3,200 (1.1%) were called active. Rule as the data show it: active = inhibition above about 60%; inactive = the rest. The full list was thinned out, with actives kept by preference.

This note sets out measurements from PubChem BioAssay AID1565 (Sanford-Burnham Center for Chemical Genomics, 2009).

For this assay, the target named is Phosphoethanolamine/phosphocholine phosphatase (Homo sapiens) (UniProt Q8TCT1). Briefly: PubChem AID 1565. As to conditions: recombinant PHOSPHO1, absorbance phosphatase assay; at 13.3 µM; stronger effect = higher value.
Chain of Phosphoethanolamine/phosphocholine phosphatase (Homo sapiens) (Q8TCT1 whole entry, looked up): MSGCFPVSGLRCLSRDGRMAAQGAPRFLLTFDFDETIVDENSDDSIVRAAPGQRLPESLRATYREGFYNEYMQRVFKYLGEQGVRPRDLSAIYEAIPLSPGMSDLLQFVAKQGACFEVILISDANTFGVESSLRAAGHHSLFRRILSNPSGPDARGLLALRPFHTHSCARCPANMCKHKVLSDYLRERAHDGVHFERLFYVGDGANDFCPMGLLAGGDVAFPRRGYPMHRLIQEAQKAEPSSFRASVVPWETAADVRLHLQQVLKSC
For `Cn1c(=O)n(C)c2cc(NS(=O)(=O)c3ccc(F)cc3)ccc21`, the inhibition was 38.9% (inactive).

Take `Cc1cc(C)cc(NC(=O)C2CCCN2S(=O)(=O)c2cccc3cccnc23)c1` (stereo unspecified): the inhibition was 44.5% (inactive).

For `Cc1ccc(NC(=O)CN2C(=O)NC(C)(c3ccc(Cl)cc3)C2=O)c(Br)c1` (stereo unspecified), the inhibition was 27.9% (inactive).

For the molecule `O=c1/c(=C/c2ccc(CNS(=O)(=O)c3ccccc3)o2)sc2n1CCN=2`, the inhibition is 97.8% (active).

In the case of `COC(=O)c1ccc(CN2CCCC(C(=O)Nc3cccc(-n4cnnn4)c3)C2)cc1` (stereo unspecified), the inhibition is 22.6% (inactive).

`CCCc1ccc(OCCNC(=O)c2ccco2)cc1`: the inhibition is 41.8% (inactive).

As for `CCOc1ccc(OCc2cccc(C(=O)N(CC)CC)c2)cc1`, the inhibition is -26.2% (inactive).

For `O=C(N/N=C/c1ccc(Cl)c(Cl)c1)c1ccc2nc[nH]c2c1`, the inhibition was 29.8% (inactive).

For `Cc1cc(CNC(=O)c2cccc([N+](=O)[O-])c2)c2ccccc2n1`, the inhibition is -3% (inactive).

With `C=CCCC(=O)Nc1nc(C)c(-c2csc(Nc3ccc(Cl)cc3)n2)s1`, the inhibition is -1.4% (inactive).

With `CCn1c(COc2c(C)cccc2C)nnc1SCc1nc2ccccc2c(=O)[nH]1`, the inhibition is 29.2% (inactive).

With `CC(=O)c1ccc(N2CCN(C(=O)CCNC(=O)Cn3ccc4ccccc4c3=O)CC2)cc1`, the inhibition was 39.1% (inactive).

For the molecule `CC(=O)Nc1ccc(NC(=O)C2CCCN2S(=O)(=O)c2cccc(C(F)(F)F)c2)cc1` (stereo unspecified), the inhibition was 24% (inactive).

As for `S=c1[nH]nc(COc2ccccc2)n1-c1ccccc1`, the inhibition is -11.2% (inactive).

On to `Clc1cccc(N=C2NN=C(c3ccc4c(c3)OCCO4)CS2)c1`, for which the inhibition was 78% (active).

For `COc1ccccc1C1/C(=C(/O)c2ccc(OC(C)C)cc2)C(=O)C(=O)N1c1cc(C)on1` (stereo unspecified), the inhibition was -55.7% (inactive).

Regarding `COc1ccc(OCc2nnc3n2N=C(c2ccccc2)C(CC(=O)O)S3)cc1` (stereo unspecified), the inhibition was -69.6% (inactive).

Regarding `COc1ccc(-c2nnc(SCC(=O)c3cccs3)o2)c(OC)c1`, the inhibition was 28.9% (inactive).

As for `CC(=O)Nc1ccc(NC(=O)c2sc3nc4c(c(-c5ccc(C)cc5)c3c2N)CCC4)cc1`, the inhibition is 14.1% (inactive).

Regarding `CCc1cccc(C)c1NS(=O)(=O)c1cc(Br)cnc1N`, the inhibition is 35.5% (inactive).

As to `COc1ccc(C)cc1-n1nnnc1SCC(=O)c1cc(C)n(Cc2ccco2)c1C`, the inhibition was 90.1% (active).

As to `N#Cc1c(-c2ccccc2)cc(-c2ccccc2)nc1SCC(=O)O`, the inhibition was -12.1% (inactive).

`Cc1ccc(NC(=S)N/N=C2/CCCc3c(C)cc(C)cc32)cc1`: the inhibition was 85.8% (active).

Consider `O=c1cc(Cl)c2ccccc2n1-c1ccccc1`, for which the inhibition is 19.9% (inactive).

On to `Cn1nccc1NS(=O)(=O)c1ccc(F)cc1`, for which the inhibition was 69.9% (active).

On to `CSc1ccc(/C=N\NC(=O)COc2ccc(Cl)cc2Br)cc1`, for which the inhibition was -15.7% (inactive).
